Experimental data: PubChem BioAssay
Active and inactive are the calls of the source.

Assays:
[1] = anti-His antibody binders, primary screen, artefact control for SMM control protein annotation, biochemical, small-molecule microarray, 635 nm fluorescence (AID 1128); conditions: anti-His Alexa647 antibody binding, higher = more signal;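 note: score merges feature fluorescence with signal-to-noise for each printed compound spot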
[2] = tested on: Human papillomavirus type 1a E7 protein (residues 1-88); assay: HPV1a E7 small-molecule binders, primary screen, biochemical, small-molecule microarray, residues 1-88, 635 nm (AID 1129); conditions: small-molecule microarray binding, fluorescence 635 nm; higher = more signal
[3] = molecular target: Focal adhesion kinase 1 (Homo sapiens) (UniProt Q05397); assay: small-molecule microarray binders of FAK, primary screen, biochemical, 635/667 nm fluorescence, BSA, DTT (AID 1130); conditions: PTK2 binding, 635 nm fluorescence, higher = more signal;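 note: composite of spot emission at 667 nm and signal to noise over triplicate slides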
[4] = tested on: Fibrinogen (Alexa647-labelled); assay: fibrinogen binders on compound microarrays, profiling panel, artefact control for SMM control-protein annotation, biochemical, small-molecule microarray, 635/667 nm fluorescence (AID 1131); conditions: fibrinogen-A647 binding fluorescence, higher = more signal;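 note: z-score merges 667 nm fluorescence with per-spot signal-to-noise over triplicate slides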
[5] = molecular target: Follistatin (Homo sapiens) (UniProt P19883); assay: follistatin binders on small-molecule microarrays, primary screen, biochemical, small-molecule microarray, 635/667 nm fluorescence (AID 1132); conditions: FST binding, 635 nm fluorescence, higher = more signal
[6] = molecular target: Fibroblast growth factor 2 (Homo sapiens) (UniProt P09038); assay: FGF2 binders on small-molecule microarrays, primary screen, biochemical, small-molecule microarray, 635/667 nm fluorescence (AID 1133); conditions: small-molecule microarray binding, FGF2, fluorescence 635/667; higher = more signal
[7] = mitochondrial membrane potential change in A549 cells, profiling panel, cell-based, JC-1 fluorescence, basal, 24 h, 100 nL (AID 1138); conditions: higher = more signal;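 note: A549 lung adenocarcinoma cells under basal conditions with no added stimulus; test concentration not given here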
[8] = tested on: Lefty1; assay: Lefty1 binders on small-molecule microarrays, primary screen, biochemical, small-molecule microarray, 635/667 nm fluorescence (AID 1139); conditions: small-molecule microarray binding, fluorescence 635/667; higher = more signal
[9] = tested on: wheat germ agglutinin (Triticum aestivum), Alexa647-labelled; assay: wheat germ agglutinin binders on compound microarrays, profiling panel, artefact control for SMM control-protein annotation, biochemical, small-molecule microarray, 635/667 nm fluorescence (AID 1140); conditions: WGA-A647 binding, 635 nm fluorescence, higher = more signal;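 note: score merges 667 nm feature emission with signal to noise over triplicate slides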
[10] = molecular target: Luciferin 4-monooxygenase (Photinus pyralis) (UniProt P08659); assay: firefly luciferase enzyme inhibitors, primary screen, biochemical, luminescence, purified enzyme, 2006 set (AID 1141); conditions: SteadyGlo luminescence, 30 min, higher = more signal, called active from +8 up or from −8 down;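 note: cell-free assay with purified firefly luciferase at 100 ng per well in PBS; test concentration not given here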
Chain of Luciferin 4-monooxygenase (Photinus pyralis) (P08659 whole entry, looked up): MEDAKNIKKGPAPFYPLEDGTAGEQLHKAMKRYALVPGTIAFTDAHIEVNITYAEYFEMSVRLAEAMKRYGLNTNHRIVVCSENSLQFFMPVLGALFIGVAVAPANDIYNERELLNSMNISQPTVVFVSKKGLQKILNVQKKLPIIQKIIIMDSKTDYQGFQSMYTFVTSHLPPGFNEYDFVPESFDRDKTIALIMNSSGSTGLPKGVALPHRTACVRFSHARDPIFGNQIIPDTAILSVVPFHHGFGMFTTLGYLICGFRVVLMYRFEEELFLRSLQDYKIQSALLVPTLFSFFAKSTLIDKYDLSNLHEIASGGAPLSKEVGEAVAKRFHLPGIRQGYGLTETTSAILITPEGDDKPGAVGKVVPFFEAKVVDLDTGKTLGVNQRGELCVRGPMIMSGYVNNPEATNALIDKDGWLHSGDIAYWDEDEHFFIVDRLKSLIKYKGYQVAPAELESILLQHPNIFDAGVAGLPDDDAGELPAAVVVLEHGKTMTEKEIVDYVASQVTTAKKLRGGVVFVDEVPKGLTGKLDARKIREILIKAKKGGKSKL

Chain of Fibroblast growth factor 2 (Homo sapiens) (P09038 whole entry, looked up): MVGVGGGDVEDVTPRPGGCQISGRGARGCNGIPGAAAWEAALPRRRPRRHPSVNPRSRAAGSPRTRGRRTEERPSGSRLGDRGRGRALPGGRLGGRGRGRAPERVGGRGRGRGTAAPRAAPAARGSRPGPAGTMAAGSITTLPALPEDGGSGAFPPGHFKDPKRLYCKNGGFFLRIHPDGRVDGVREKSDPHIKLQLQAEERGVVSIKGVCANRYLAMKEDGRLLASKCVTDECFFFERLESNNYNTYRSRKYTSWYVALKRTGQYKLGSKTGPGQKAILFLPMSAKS
Chain of Follistatin (Homo sapiens) (P19883 whole entry, looked up): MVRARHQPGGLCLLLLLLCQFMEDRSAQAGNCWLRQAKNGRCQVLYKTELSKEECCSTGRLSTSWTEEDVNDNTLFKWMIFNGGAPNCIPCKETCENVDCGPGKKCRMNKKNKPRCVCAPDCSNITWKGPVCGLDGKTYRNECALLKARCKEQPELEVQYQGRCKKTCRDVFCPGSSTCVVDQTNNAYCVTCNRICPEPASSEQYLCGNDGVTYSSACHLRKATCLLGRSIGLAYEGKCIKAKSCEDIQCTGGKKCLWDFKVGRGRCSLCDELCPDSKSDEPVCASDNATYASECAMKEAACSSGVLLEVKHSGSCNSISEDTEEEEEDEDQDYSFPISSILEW
Chain of Focal adhesion kinase 1 (Homo sapiens) (Q05397 whole entry, looked up): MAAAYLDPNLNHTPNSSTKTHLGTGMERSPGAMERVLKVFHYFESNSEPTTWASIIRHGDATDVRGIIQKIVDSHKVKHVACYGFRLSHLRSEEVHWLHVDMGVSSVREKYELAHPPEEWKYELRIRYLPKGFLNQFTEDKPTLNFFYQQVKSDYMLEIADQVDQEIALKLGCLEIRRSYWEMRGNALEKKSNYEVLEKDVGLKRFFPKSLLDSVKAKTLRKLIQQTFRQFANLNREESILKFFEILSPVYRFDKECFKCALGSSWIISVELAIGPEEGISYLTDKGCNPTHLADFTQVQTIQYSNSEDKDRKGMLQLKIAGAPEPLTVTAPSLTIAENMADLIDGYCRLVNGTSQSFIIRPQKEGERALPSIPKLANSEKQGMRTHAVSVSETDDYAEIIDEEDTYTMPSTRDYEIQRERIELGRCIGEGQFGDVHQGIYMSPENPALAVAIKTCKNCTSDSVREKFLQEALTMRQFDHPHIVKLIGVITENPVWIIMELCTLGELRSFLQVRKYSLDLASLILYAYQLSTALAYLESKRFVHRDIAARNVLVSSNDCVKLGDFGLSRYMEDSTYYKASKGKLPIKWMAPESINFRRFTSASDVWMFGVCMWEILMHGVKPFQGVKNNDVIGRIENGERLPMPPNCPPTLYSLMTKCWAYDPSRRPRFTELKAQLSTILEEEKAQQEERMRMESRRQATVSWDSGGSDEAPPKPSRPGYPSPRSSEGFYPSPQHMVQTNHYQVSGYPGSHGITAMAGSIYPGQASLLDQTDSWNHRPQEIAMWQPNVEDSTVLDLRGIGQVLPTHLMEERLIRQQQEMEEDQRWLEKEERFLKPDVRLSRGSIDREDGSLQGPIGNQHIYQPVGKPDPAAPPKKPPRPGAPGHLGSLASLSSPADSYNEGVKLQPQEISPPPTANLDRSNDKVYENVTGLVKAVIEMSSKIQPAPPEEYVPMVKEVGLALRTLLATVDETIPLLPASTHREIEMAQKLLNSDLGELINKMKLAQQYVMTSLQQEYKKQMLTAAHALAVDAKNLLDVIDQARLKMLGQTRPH

Compound	composite z-score [1]	composite z-score [2]	composite z-score [3]	composite z-score [4]	composite z-score [5]	composite z-score [6]	z-score [7]	composite z-score [8]	composite z-score [9]	z-score [10]
CC(C)(C)OC(=O)CC[C@]1(C(=O)NCC(O)CO)COC(c2ccc(OCCCO)cc2)=N1 (stereo not given in full)	1.97	1.22	0.472	0.936	-0.255	-0.473	-0.328	-0.35	0.879	0.438 (inactive)
CCOC(=O)[C@H]1CC=C2CC1C(=O)N1CCC[C@@H]1[C@@H]2O[Si](C)(C)C(C)(C)C (stereo not given in full)	-0.0289	-0.708	-0.173	-0.162	-0.878	-0.206	-0.158	0.449	-0.502	0.367 (inactive)
CCOC(=O)C[C@H]1[C@H](OC(=O)c2ccc(C(=O)c3ccccc3)cc2)[C@@H](NC(=O)c2ccc(-c3ccccc3)cc2)c2cc(OCCCO)ccc2N1C(=O)c1ccccc1	0.256	0.87	0.644	0.803	0.559	0.59	-0.187	0.712	0.131	-0.265 (inactive)
O=C1C2C=CC(C(O)c3c(F)cccc3Cl)N(Nc3ccccc3)C2C(=O)N1c1ccccc1 (stereo not given)	0.397	1.26	0.471	1.03	1.24	-0.0407	0.555	0.464	0.816	0.429 (inactive)
COC(=O)C(CC#Cc1ccc2c(c1)[C@]1(C(=O)N2)[C@H](c2ccc(O)cc2)N2[C@H](c3ccccc3)[C@H](c3ccccc3)OC(=O)[C@H]2[C@@H]1C(=O)Nc1nc2ccccc2s1)C(=O)OC	1.8	1.22	0.833	0.96	1.1	1.22	-1.7	1.23	0.471	-1.63 (inactive)
CC(=O)N1Cc2ccccc2C[C@@]2(COC(c3ccc(OCCCO)cc3)=N2)C1=O	1.93	1.18	0.994	0.842	1.26	0.701	-0.956	0.0786	1.29	-2.19 (inactive)
O=C1O[C@H](c2ccccc2)[C@H](c2ccccc2)N2[C@H]1[C@@H](C(=O)Nc1nc3ccccc3s1)[C@]1(C(=O)Nc3ccc(C#CCCO)cc31)[C@H]2c1ccc(OCCO)cc1	1.18	1.18	0.232	0.9	1.43	1.15	-2.36	1.16	1.04	-2.97 (inactive)
O=C1NC(=O)C2C1C=CC(C(O)c1cccc3ccccc13)N2Nc1ccccn1 (stereo not given)	1.97	0.158	0.132	-0.207	0.169	0.11	1.55	-0.34	0.0591	0.135 (inactive)
CO[C@H]1O[C@H](CO)[C@@H](OC(=O)Nc2ccc(Br)cc2)[C@H](OC(=O)c2cc3ccccc3[nH]2)[C@H]1OC(=O)c1cc2ccccc2[nH]1	1.69	1.14	0.468	0.967	0.729	0.355	-1.07	0.311	0.723	-1.75 (inactive)
CC1(C)[C@@H]2CC(C(O)C3C=CC4C(=O)N(c5ccccc5)C(=O)C4N3Nc3ccccc3)=C[C@H]1C2 (stereo not given in full)	-0.21	0.598	1.13	0.153	0.955	0.329	1.01	-0.409	0.241	0.486 (inactive)
COc1ccc([Si](C)(C)[C@@H]2[C@@H](CCO)O[C@]3(C(=O)N(Cc4ccc(N5C(=O)COc6ccccc65)cc4)c4ccccc43)[C@H]2C)cc1	1.58	1.18	0.571	0.814	0.59	0.621	-0.342	0.955	0.978	0.686 (inactive)
CN1C(=O)[C@]2(Cc3ccccc3)N=C(c3ccc(OCCCO)cc3)O[C@@H]2c2ccccc21	0.0581	1.2	1.07	0.775	1.3	1.8	-0.00476	0.201	0.831	-4.06 (inactive)
O=C1[C@H]2C=C(Br)[C@H](C[C@@H]2c2ccccc2)[C@@]12CO2	0.828	0.253	0.004	-0.0786	1.14	0.402	-0.0698	0.785	-0.21	0.266 (inactive)
CCOC(=O)C1=CCC(c2ccc(C)cc2)N(S(=O)(=O)c2ccc(C)cc2)C1 (stereo not given)	0.403	0.939	0.335	0.258	0.523	-0.279	2.06	0.288	0.396	1.47 (inactive)
COCCOC(=O)N1C(=O)[C@@]2(c3ccccc31)[C@H](c1ccc(O)cc1)N1[C@H](c3ccccc3)[C@H](c3ccccc3)OC(=O)[C@H]1[C@@H]2C(=O)NC[C@H](O)c1ccccc1	2.08	1.2	-0.0504	0.068	0.532	-0.104	-0.767	0.282	0.0324	0.733 (inactive)
CC(C)(C)OC(=O)CC[C@@]12N=C(c3ccc(OCCCO)cc3)O[C@@H]1c1ccccc1N(CCS(=O)(=O)c1ccccc1)C2=O	2.03	1.19	0.412	0.129	1.3	0.109	0.84	0.644	0.653	-7.46 (inactive)
